Compounds without any hit were thinned out: in the full panel of roughly 83,000, 20% have a hit.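 Results are percent growth after 48 hours of single-concentration exposure. 100 means growth as in untreated cells, lower positive values show inhibition; negative values down to -100 show cell death.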 Active and inactive are the calls of the source. Rule for the calls: active = growth percent below 10; inactive = the rest.
Legend:
Assay in all cases: NCI-60 one-dose screen, 48 h (100 = growth as untreated, 0 = no growth, -100 = all killed)
Settings in all cases: 10 µM unless noted
NCI-H226 lung = tested on: NCI-H226 lung
NCI-H322M lung = tested on: NCI-H322M lung
HOP-62 NSCLC = tested on: HOP-62 NSCLC
NCI-H460 lung = tested on: NCI-H460 lung
HOP-92 NSCLC = tested on: HOP-92 NSCLC
A549/ATCC NSCLC = tested on: A549/ATCC NSCLC
786-0 renal = tested on: 786-0 renal
COLO 205 colon = tested on: COLO 205 colon
DU-145 prostate = tested on: DU-145 prostate
K-562 leukemia = tested on: K-562 leukemia
MALME-3M melanoma = tested on: MALME-3M melanoma
MDA-MB-231 breast = tested on: MDA-MB-231 breast
RXF 393 renal = tested on: RXF 393 renal
SF-268 CNS = tested on: SF-268 CNS
SF-295 CNS = tested on: SF-295 CNS
SF-539 CNS = tested on: SF-539 CNS
UACC-257 melanoma = tested on: UACC-257 melanoma
M14 melanoma = tested on: M14 melanoma
NCI-H522 lung = tested on: NCI-H522 lung

Measured: growth

C#CCOc1cc(N(CC)CC)ccc1C(C(=O)NC(C)(C)C)N(C(=O)C1CCc2cc(F)ccc2O1)c1ccc(Br)cc1 (stereo not drawn)
inactive: NCI-H226 lung 81.2% | NCI-H322M lung 82.5% | HOP-62 NSCLC 77.1% | NCI-H460 lung 60.3% | HOP-92 NSCLC 89.6% | A549/ATCC NSCLC 65.1% | 786-0 renal 81.7% | COLO 205 colon 59.1% | DU-145 prostate 97.1% | K-562 leukemia 41.1% | MALME-3M melanoma 92.6% | MDA-MB-231 breast 61.6% | RXF 393 renal 103% | SF-268 CNS 92.8% | SF-295 CNS 96.4% | SF-539 CNS 81.1% | UACC-257 melanoma 87.8% | M14 melanoma 68.3%

O=C(c1ccccc1)c1ccc2nc(-c3ccc(F)cc3)[nH]c2c1
active: NCI-H522 lung -59.7%
inactive: NCI-H226 lung 25.4% | NCI-H322M lung 97.2% | HOP-62 NSCLC 83.5% | NCI-H460 lung 51.4% | HOP-92 NSCLC 90.5% | A549/ATCC NSCLC 82.2% | 786-0 renal 39% | COLO 205 colon 85.8% | DU-145 prostate 74.9% | K-562 leukemia 20.9% | MALME-3M melanoma 73% | MDA-MB-231 breast 42.2% | RXF 393 renal 49.2% | SF-268 CNS 47.7% | SF-295 CNS 97.1% | SF-539 CNS 50.6% | UACC-257 melanoma 68.5% | M14 melanoma 54.4%

Cn1cc(-c2nc(N)nnc2-c2c[nH]c3ccc(Br)cc23)c2cc(Br)cnc21
active: NCI-H460 lung -25% | HOP-92 NSCLC -6.93% | NCI-H522 lung -47.4% | 786-0 renal -10.9% | COLO 205 colon -85.3% | K-562 leukemia 0.943% | MALME-3M melanoma 4.82% | RXF 393 renal -8.55% | SF-539 CNS -9.44% | M14 melanoma 0.895%
inactive: NCI-H226 lung 11.9% | NCI-H322M lung 37.8% | HOP-62 NSCLC 17.8% | A549/ATCC NSCLC 12.5% | DU-145 prostate 14.2% | MDA-MB-231 breast 11.4% | SF-268 CNS 10.9% | SF-295 CNS 11.4% | UACC-257 melanoma 47.3%

COc1ccc(/C=N/NC(=O)Cn2nc(Cc3ccc(OC)cc3)c3onc(C)c3c2=O)cc1
active: 786-0 renal -55.5% | RXF 393 renal 2.21%
inactive: NCI-H226 lung 49.6% | NCI-H322M lung 59% | HOP-62 NSCLC 42.8% | NCI-H460 lung 30.5% | NCI-H522 lung 58.1% | A549/ATCC NSCLC 45.2% | COLO 205 colon 55.7% | DU-145 prostate 64% | K-562 leukemia 53.9% | MALME-3M melanoma 50.8% | MDA-MB-231 breast 57.8% | SF-268 CNS 65.4% | SF-295 CNS 48.2% | SF-539 CNS 47.6% | UACC-257 melanoma 77% | M14 melanoma 63.9%

Nc1nc(-c2ccccc2)c(N=Nc2ccc(Cl)cc2[N+](=O)[O-])s1
inactive: NCI-H226 lung 77.4% | NCI-H322M lung 94.2% | HOP-62 NSCLC 90.9% | NCI-H460 lung 105% | NCI-H522 lung 82.7% | A549/ATCC NSCLC 95.3% | 786-0 renal 93.4% | COLO 205 colon 101% | DU-145 prostate 112% | K-562 leukemia 96.1% | MALME-3M melanoma 109% | MDA-MB-231 breast 95.5% | RXF 393 renal 106% | SF-268 CNS 87.7% | SF-295 CNS 101% | SF-539 CNS 86.5% | UACC-257 melanoma 103% | M14 melanoma 98.3%

CC1[C@H]2[C@H](C[C@H]3[C@@H]4CC=C5c6sc(Nc7ccccc7F)nc6CC[C@]5(C)[C@H]4CC[C@@]32C)O[C@]12CC[C@@H](C)CO2 (stereo partly drawn)
active: NCI-H226 lung -29.2% | NCI-H322M lung -31.4% | HOP-62 NSCLC -62.4% | NCI-H460 lung -62.6% | NCI-H522 lung -66.5% | A549/ATCC NSCLC -63.5% | 786-0 renal -82.1% | COLO 205 colon -88.3% | DU-145 prostate -48.6% | K-562 leukemia 1.23% | MALME-3M melanoma -73.9% | MDA-MB-231 breast -57.5% | RXF 393 renal -88.7% | SF-268 CNS -53.5% | SF-295 CNS -75.5% | SF-539 CNS -87.9% | UACC-257 melanoma -85.1% | M14 melanoma -87.8%

COc1cc2oc(-c3cccc(C(=O)Nc4ccc(Cl)cc4)c3)cc(=O)c2c(OCCNC(=O)[C@H](CO)NC(=O)OC(C)(C)C)c1OC
active: NCI-H460 lung 9.69% | HOP-92 NSCLC -2.01% | NCI-H522 lung 6.54% | COLO 205 colon -43.4% | MDA-MB-231 breast 2.74% | RXF 393 renal -25.7% | SF-295 CNS -16.4% | SF-539 CNS -54.2% | UACC-257 melanoma -41.7% | M14 melanoma -7.57%
inactive: NCI-H226 lung 42% | HOP-62 NSCLC 55.1% | A549/ATCC NSCLC 23.8% | 786-0 renal 32.4% | DU-145 prostate 32.2% | K-562 leukemia 11.3% | MALME-3M melanoma 20% | SF-268 CNS 41.4%

Nc1nc(-c2ccccc2)c(N=Nc2ccc([N+](=O)[O-])cc2Cl)s1
inactive: NCI-H226 lung 77.5% | HOP-62 NSCLC 101% | NCI-H460 lung 74.1% | HOP-92 NSCLC 41.1% | NCI-H522 lung 48.8% | A549/ATCC NSCLC 89.8% | 786-0 renal 94.9% | COLO 205 colon 97.6% | DU-145 prostate 95.4% | K-562 leukemia 67.3% | MALME-3M melanoma 108% | MDA-MB-231 breast 87.8% | RXF 393 renal 109% | SF-268 CNS 90.2% | SF-295 CNS 92.1% | SF-539 CNS 96.5% | UACC-257 melanoma 61.6% | M14 melanoma 92.9%

Cn1cc(-c2cc3nc(-c4c[nH]c5ccc(Br)cc45)cc(N)n3n2)c2ccccc21
active: NCI-H226 lung -35% | NCI-H322M lung -48.8% | HOP-62 NSCLC -74.4% | NCI-H460 lung -52.9% | HOP-92 NSCLC -73.6% | NCI-H522 lung -68.9% | A549/ATCC NSCLC -71.7% | 786-0 renal -89.6% | COLO 205 colon -83.5% | DU-145 prostate -85.7% | K-562 leukemia 0.783% | MALME-3M melanoma -73.4% | MDA-MB-231 breast -63.2% | RXF 393 renal -89.4% | SF-268 CNS -32.7% | SF-295 CNS -81.8% | SF-539 CNS -89.7% | UACC-257 melanoma -84.6% | M14 melanoma -85.5%

COc1cc2oc(-c3cccc(C(=O)Nc4ccc(Cl)cc4)c3)cc(=O)c2c(OCC(=O)N[C@@H](Cc2ccccc2)C(=O)O)c1OC
inactive: NCI-H226 lung 102% | NCI-H322M lung 103% | HOP-62 NSCLC 120% | NCI-H460 lung 111% | HOP-92 NSCLC 124% | A549/ATCC NSCLC 106% | 786-0 renal 102% | COLO 205 colon 119% | DU-145 prostate 111% | K-562 leukemia 96.5% | MALME-3M melanoma 107% | MDA-MB-231 breast 96.1% | RXF 393 renal 111% | SF-268 CNS 110% | SF-295 CNS 111% | SF-539 CNS 99.3% | UACC-257 melanoma 104%

CC1(C)CC[C@]2(C(=O)O)CC[C@]3(C)C(=CCC4[C@@]5(C)C[C@@H](O)[C@@H]6OC(c7cccc(Br)c7)OC[C@@]6(C)C5CC[C@]43C)C2C1 (stereo partly drawn)
active: COLO 205 colon -31.4%
inactive: NCI-H226 lung 46.4% | NCI-H322M lung 38.7% | HOP-62 NSCLC 47.6% | NCI-H460 lung 20.2% | HOP-92 NSCLC 25.2% | A549/ATCC NSCLC 23% | 786-0 renal 52.7% | DU-145 prostate 32.5% | K-562 leukemia 16% | MALME-3M melanoma 73.9% | MDA-MB-231 breast 71.2% | RXF 393 renal 71.3% | SF-268 CNS 47.5% | SF-295 CNS 33% | SF-539 CNS 54.6% | UACC-257 melanoma 53.1% | M14 melanoma 53.2%

CC1(C)CC[C@]2(C(=O)O)CC[C@]3(C)C(=CCC4[C@@]5(C)C[C@@H](O)[C@@H]6OC(c7ccccc7Br)OC[C@@]6(C)C5CC[C@]43C)C2C1 (stereo partly drawn)
active: NCI-H460 lung 4.53% | COLO 205 colon -36.9%
inactive: NCI-H226 lung 26.7% | NCI-H322M lung 21.2% | HOP-62 NSCLC 30.3% | NCI-H522 lung 12.1% | A549/ATCC NSCLC 16.6% | 786-0 renal 24.9% | DU-145 prostate 20% | K-562 leukemia 11.6% | MALME-3M melanoma 44% | MDA-MB-231 breast 32.4% | RXF 393 renal 22.7% | SF-268 CNS 24.2% | SF-295 CNS 10.6% | SF-539 CNS 26.8% | UACC-257 melanoma 18.2% | M14 melanoma 31.8%

CCN(CC)c1ccc(/C=N/Nc2nc(-c3ccc(Br)cc3)cs2)c(O)c1
active: K-562 leukemia 4.62%
inactive: NCI-H226 lung 31.7% | NCI-H322M lung 96.9% | HOP-62 NSCLC 110% | NCI-H460 lung 89.3% | HOP-92 NSCLC 104% | NCI-H522 lung 17% | A549/ATCC NSCLC 90.5% | 786-0 renal 49.9% | COLO 205 colon 58.3% | DU-145 prostate 91.7% | MALME-3M melanoma 53.4% | MDA-MB-231 breast 95.9% | RXF 393 renal 64.9% | SF-268 CNS 99.7% | SF-295 CNS 91.5% | SF-539 CNS 52.3% | UACC-257 melanoma 91.7% | M14 melanoma 54.5%

CCN(CC)c1ccc(/C=N/Nc2nc(-c3ccc(C)cc3)cs2)c(O)c1
inactive: NCI-H226 lung 63.7% | NCI-H322M lung 98.1% | HOP-62 NSCLC 109% | NCI-H460 lung 111% | NCI-H522 lung 65.2% | A549/ATCC NSCLC 92.2% | 786-0 renal 96.2% | COLO 205 colon 110% | DU-145 prostate 97.6% | K-562 leukemia 62.1% | MALME-3M melanoma 105% | MDA-MB-231 breast 99.6% | RXF 393 renal 87.1% | SF-268 CNS 105% | SF-295 CNS 93.6% | SF-539 CNS 106% | UACC-257 melanoma 95.2% | M14 melanoma 99.7%

C#CCOc1cc(N(CC)CC)ccc1C(C(=O)NC(C)(C)C)N(C(=O)C1CCc2cc(F)ccc2O1)c1ccccc1F (stereo not drawn)
inactive: NCI-H226 lung 34.4% | HOP-62 NSCLC 49.5% | NCI-H460 lung 30.1% | HOP-92 NSCLC 18.6% | NCI-H522 lung 31.2% | A549/ATCC NSCLC 35.2% | 786-0 renal 44.1% | COLO 205 colon 12.9% | DU-145 prostate 58.4% | K-562 leukemia 17% | MALME-3M melanoma 57.7% | MDA-MB-231 breast 53.4% | RXF 393 renal 40.4% | SF-268 CNS 38.4% | SF-295 CNS 19.9% | SF-539 CNS 50.7% | UACC-257 melanoma 30.2% | M14 melanoma 39%
